Laboratory results taken from PubChem BioAssay.
The source made the active and inactive calls. Unless noted, no rule for the calls is given here.

Columns and labels:
[1] = anti-His antibody binders, primary screen, artefact control for SMM control protein annotation, biochemical, small-molecule microarray, 635 nm fluorescence (AID 1128); settings: anti-His Alexa647 antibody binding, higher = more signal;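 also: score merges feature fluorescence with signal-to-noise for each printed compound spot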
[2] = test system: Human papillomavirus type 1a E7 protein (residues 1-88); test: HPV1a E7 small-molecule binders, primary screen, biochemical, small-molecule microarray, residues 1-88, 635 nm (AID 1129); settings: small-molecule microarray binding, fluorescence 635 nm; higher = more signal
[3] = target: Focal adhesion kinase 1 (Homo sapiens) (UniProt Q05397); test: small-molecule microarray binders of FAK, primary screen, biochemical, 635/667 nm fluorescence, BSA, DTT (AID 1130); settings: PTK2 binding, 635 nm fluorescence, higher = more signal;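 also: composite of spot emission at 667 nm and signal to noise over triplicate slides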
Focal adhesion kinase 1 (Homo sapiens), sequence (Q05397 whole entry, looked up): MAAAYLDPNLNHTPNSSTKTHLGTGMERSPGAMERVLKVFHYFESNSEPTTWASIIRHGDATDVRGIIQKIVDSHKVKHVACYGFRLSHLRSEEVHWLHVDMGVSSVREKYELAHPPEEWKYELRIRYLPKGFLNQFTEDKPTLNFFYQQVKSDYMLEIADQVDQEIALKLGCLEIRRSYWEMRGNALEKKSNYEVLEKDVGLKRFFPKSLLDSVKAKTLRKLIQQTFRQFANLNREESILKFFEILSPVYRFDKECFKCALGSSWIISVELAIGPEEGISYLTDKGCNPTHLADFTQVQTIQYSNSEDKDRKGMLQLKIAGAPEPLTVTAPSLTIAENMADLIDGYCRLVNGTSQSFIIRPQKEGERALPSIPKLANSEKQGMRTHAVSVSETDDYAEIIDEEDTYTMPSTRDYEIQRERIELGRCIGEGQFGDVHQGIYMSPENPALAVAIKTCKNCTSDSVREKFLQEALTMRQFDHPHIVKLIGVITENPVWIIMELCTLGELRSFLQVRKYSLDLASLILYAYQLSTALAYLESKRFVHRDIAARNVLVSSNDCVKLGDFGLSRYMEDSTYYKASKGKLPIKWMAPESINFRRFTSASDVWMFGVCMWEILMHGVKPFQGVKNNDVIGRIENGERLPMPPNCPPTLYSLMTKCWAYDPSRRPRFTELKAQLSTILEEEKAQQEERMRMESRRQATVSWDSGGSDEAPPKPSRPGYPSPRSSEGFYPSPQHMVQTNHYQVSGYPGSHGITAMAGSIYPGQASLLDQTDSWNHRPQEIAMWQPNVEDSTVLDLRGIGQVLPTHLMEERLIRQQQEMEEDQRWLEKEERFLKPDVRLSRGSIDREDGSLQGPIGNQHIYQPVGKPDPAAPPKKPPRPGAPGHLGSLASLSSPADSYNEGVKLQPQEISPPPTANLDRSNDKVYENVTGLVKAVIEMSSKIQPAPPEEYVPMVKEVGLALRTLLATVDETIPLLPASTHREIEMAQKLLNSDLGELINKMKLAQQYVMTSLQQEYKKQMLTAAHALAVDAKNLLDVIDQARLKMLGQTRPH

[4] = test system: Fibrinogen (Alexa647-labelled); test: fibrinogen binders on compound microarrays, profiling panel, artefact control for SMM control-protein annotation, biochemical, small-molecule microarray, 635/667 nm fluorescence (AID 1131); settings: fibrinogen-A647 binding fluorescence, higher = more signal;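 also: z-score merges 667 nm fluorescence with per-spot signal-to-noise over triplicate slides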
[5] = target: Follistatin (Homo sapiens) (UniProt P19883); test: follistatin binders on small-molecule microarrays, primary screen, biochemical, small-molecule microarray, 635/667 nm fluorescence (AID 1132); settings: FST binding, 635 nm fluorescence, higher = more signal
Follistatin (Homo sapiens), sequence (P19883 whole entry, looked up): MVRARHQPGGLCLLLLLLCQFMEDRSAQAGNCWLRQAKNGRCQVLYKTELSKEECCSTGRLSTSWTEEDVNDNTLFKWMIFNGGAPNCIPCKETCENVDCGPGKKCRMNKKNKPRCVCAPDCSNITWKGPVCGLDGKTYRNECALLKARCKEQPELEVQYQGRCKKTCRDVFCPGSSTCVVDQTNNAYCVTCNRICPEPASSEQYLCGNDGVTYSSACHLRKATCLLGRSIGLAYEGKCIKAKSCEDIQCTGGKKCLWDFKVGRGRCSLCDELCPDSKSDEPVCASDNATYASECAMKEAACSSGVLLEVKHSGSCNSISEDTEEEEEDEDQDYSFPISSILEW

[6] = target: Fibroblast growth factor 2 (Homo sapiens) (UniProt P09038); test: FGF2 binders on small-molecule microarrays, primary screen, biochemical, small-molecule microarray, 635/667 nm fluorescence (AID 1133); settings: small-molecule microarray binding, FGF2, fluorescence 635/667; higher = more signal
Fibroblast growth factor 2 (Homo sapiens), sequence (P09038 whole entry, looked up): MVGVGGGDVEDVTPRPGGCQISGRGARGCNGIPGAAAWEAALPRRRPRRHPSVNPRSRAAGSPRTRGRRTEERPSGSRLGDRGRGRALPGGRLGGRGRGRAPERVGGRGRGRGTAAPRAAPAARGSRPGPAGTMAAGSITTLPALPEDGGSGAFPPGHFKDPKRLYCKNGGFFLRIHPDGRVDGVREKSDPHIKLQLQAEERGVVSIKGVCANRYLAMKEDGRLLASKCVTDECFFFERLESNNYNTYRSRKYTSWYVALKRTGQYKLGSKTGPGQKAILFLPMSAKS

[7] = mitochondrial membrane potential change in A549 cells, profiling panel, cell-based, JC-1 fluorescence, basal, 24 h, 100 nL (AID 1138); settings: higher = more signal;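 also: A549 lung adenocarcinoma cells under basal conditions with no added stimulus; test concentration not given here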
Lefty1 = Lefty1 binders on small-molecule microarrays, primary screen, biochemical, small-molecule microarray, 635/667 nm fluorescence (AID 1139); settings: small-molecule microarray binding, fluorescence 635/667; higher = more signal
[8] = test system: wheat germ agglutinin (Triticum aestivum), Alexa647-labelled; test: wheat germ agglutinin binders on compound microarrays, profiling panel, artefact control for SMM control-protein annotation, biochemical, small-molecule microarray, 635/667 nm fluorescence (AID 1140); settings: WGA-A647 binding, 635 nm fluorescence, higher = more signal;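 also: score merges 667 nm feature emission with signal to noise over triplicate slides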
[9] = target: Luciferin 4-monooxygenase (Photinus pyralis) (UniProt P08659); test: firefly luciferase enzyme inhibitors, primary screen, biochemical, luminescence, purified enzyme, 2006 set (AID 1141); settings: SteadyGlo luminescence, 30 min, higher = more signal, called active from +8 up or from −8 down;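 also: cell-free assay with purified firefly luciferase at 100 ng per well in PBS; test concentration not given here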
Luciferin 4-monooxygenase (Photinus pyralis), sequence (P08659 whole entry, looked up): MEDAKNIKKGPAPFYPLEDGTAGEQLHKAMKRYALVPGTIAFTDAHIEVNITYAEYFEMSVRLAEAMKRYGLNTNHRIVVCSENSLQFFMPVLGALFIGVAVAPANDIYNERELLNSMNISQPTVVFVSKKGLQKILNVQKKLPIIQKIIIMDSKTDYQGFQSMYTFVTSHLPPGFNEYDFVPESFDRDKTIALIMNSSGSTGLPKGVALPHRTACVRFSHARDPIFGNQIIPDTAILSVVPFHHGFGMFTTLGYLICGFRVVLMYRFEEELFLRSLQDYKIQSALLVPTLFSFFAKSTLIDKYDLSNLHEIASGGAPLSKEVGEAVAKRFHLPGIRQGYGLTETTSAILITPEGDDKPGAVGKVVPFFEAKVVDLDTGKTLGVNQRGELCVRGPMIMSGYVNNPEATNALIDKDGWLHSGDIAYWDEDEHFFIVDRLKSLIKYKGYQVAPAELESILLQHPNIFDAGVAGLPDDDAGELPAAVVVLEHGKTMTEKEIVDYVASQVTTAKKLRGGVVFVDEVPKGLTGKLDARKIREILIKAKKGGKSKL

[10] = test system: Wnt5a (protein binding on small-molecule microarray); test: Wnt5a binders on small-molecule microarray, primary screen, biophysical, 635/667 nm fluorescence (AID 1142); settings: 635 nm fluorescence, higher = more signal;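 also: fluorescence read at 667 nm with signal to noise per printed feature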
[11] = cell viability in Huh7 cells, primary screen, cytotoxicity control for HCV replication inhibitor project, CellTiter-Glo luminescence, basal, 48 h (AID 1143); settings: Huh7 HCV replicon, higher = more signal, called active from +8 up or from −8 down;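 also: Huh7 hepatoma cells carrying a hepatitis C replication reporter with no stimulus; test concentration not given here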
[12] = P. aeruginosa biofilm formation inhibitors, primary screen, PAO1 strain, BacTiter-Glo luminescence, LB-PBS (AID 1144); settings: 12 h, higher = more signal
[13] = CREB reporter modulators without forskolin, primary screen, cell-based, PC12, CRE-LacZ reporter, unstimulated (AID 1145); settings: no forskolin, luminescence, 4.5 h, higher = more signal, called active from +8 up or from −8 down
[14] = CREB reporter modulators under forskolin, primary screen, cell-based, PC12, CRE-LacZ reporter, forskolin-stimulated (AID 1146); settings: luminescence, 4.5 h, higher = more signal, called active from +8 up or from −8 down;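 also: PC12 cells with 6xCRE LacZ reporter stimulated by forskolin 10 µM; beta-galactosidase reporter signal reflecting CREB driven transcription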
[15] = target: Streptavidin (Streptomyces avidinii) (UniProt P22629); test: streptavidin binders on small-molecule microarray, primary screen, artefact control for SMM compound annotation, biophysical, 635/667 nm fluorescence (AID 1147); settings: streptavidin binding, higher = more signal;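 also: signal reflects streptavidin binding to arrayed compounds as a control protein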
Streptavidin (Streptomyces avidinii), sequence (P22629 whole entry, looked up): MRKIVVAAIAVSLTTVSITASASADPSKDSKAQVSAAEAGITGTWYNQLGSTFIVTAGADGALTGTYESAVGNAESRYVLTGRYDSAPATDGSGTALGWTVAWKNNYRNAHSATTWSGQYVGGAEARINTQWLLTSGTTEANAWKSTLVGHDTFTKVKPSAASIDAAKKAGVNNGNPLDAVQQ

[16] = small-molecule binders of probe aInhba, primary screen, biochemical, small-molecule microarray, 635/667 nm fluorescence (AID 1148); settings: higher = more signal;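 also: score merges 667nm spot fluorescence with signal-to-noise for antibody binding to printed compounds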
Torsin-1A (Homo sapiens) [17] = target: Torsin-1A (Homo sapiens) (UniProt O14656); test: torsin A binders from cell lysate, primary screen, small-molecule microarray, wild-type, 635/667 nm (AID 1149); settings: COS7 hTOR1A-WT lysate, 635 nm fluorescence, higher = more signal
Torsin-1A (Homo sapiens), sequence (O14656 whole entry, looked up): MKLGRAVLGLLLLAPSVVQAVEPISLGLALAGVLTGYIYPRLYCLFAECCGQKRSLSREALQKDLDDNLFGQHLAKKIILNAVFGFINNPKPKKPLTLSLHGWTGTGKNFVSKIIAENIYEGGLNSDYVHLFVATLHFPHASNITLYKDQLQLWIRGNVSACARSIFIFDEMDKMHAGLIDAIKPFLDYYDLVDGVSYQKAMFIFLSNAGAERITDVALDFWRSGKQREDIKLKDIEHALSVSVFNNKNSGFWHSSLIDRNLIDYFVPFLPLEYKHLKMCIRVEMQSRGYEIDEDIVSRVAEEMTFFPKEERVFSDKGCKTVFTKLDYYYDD

Torsin-1A (Homo sapiens) [18] = target: Torsin-1A (Homo sapiens) (UniProt O14656); test: small-molecule binders of mutant TOR1A in lysate, primary screen, cell lysate, small-molecule microarray, COS7 lysate, 635/667 nm fluorescence (AID 1150); settings: COS7 hTOR1A mutant lysate, 635 nm fluorescence, higher = more signal;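 also: score pools 667 nm emission and signal to noise measuring lysate protein binding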
[19] = test system: Sonic hedgehog protein (Shh); test: small-molecule binders of Shh protein, primary screen, biochemical, small-molecule microarray, 635/667 nm fluorescence (AID 1151); settings: small-molecule microarray binding, 635 nm fluorescence; higher = more signal;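 also: Shh protein binding to compounds spotted on small-molecule microarray slides; score combines spot fluorescence intensity with signal-to-noise across triplicate slides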

| Structure (SMILES) | composite z-score [1] | composite z-score [2] | composite z-score [3] | composite z-score [4] | composite z-score [5] | composite z-score [6] | z-score [7] | composite z-score (Lefty1) | composite z-score [8] | z-score [9] | composite z-score [10] | z-score [11] | z-score [12] | z-score [13] | z-score [14] | composite z-score [15] | composite z-score [16] | composite z-score (Torsin-1A (Homo sapiens) [17]) | composite z-score (Torsin-1A (Homo sapiens) [18]) | composite z-score [19] |
| --- | --- | --- | --- | --- | --- | --- | --- | --- | --- | --- | --- | --- | --- | --- | --- | --- | --- | --- | --- | --- |
| COc1ccc([Si](C)(C)[C@@H]2[C@@H](CC(=O)N3Cc4ccccc4C[C@H]3CO)O[C@]3(C(=O)N(Cc4cccc(N5C(=O)c6cccc7cccc5c67)c4)c4ccccc43)[C@H]2C)cc1 | 0.846 | 0.956 | 0.434 | 0.883 | 1.35 | 1.62 | 0.129 | 0.937 | 0.423 | -0.347 (inactive) | 0.51 | -4.1 (inactive) | -0.194 (inactive) | 0.861 (inactive) | 0.838 (inactive) | 0.211 | 0.0091 | 0.786 | 0.535 | 1.19 |
| CC(C)C(=C=CC[C@H](O)c1cccc(OCCO)c1)C[C@H](O)c1cc(Cl)cc(Cl)c1O | -0.397 | 0.637 | 0.295 | 0.713 | 1.31 | 0.484 | 0.487 | 1.3 | 0.628 | -0.316 (inactive) | 0.255 | -0.254 (inactive) | -1.02 (inactive) | 5.53 (inactive) | 0.813 (inactive) | 0.092 | -0.116 | 0.605 | -0.356 | 1.95 |
| CCC[C@@H]1C[C@@]1(CCC)[C@@H](NC(=O)OCc1ccccc1)c1ccc(-c2ccccc2)cc1 | -0.526 | -0.691 | -0.278 | -1.37 | 0.136 | -0.824 | 0.289 | -0.543 | -0.693 | -0.765 (inactive) | -0.189 | -1.28 (inactive) | -0.0658 (inactive) | -0.375 (inactive) | 0.785 (inactive) | -0.504 | -0.12 | -0.301 | -0.928 | -0.895 |
| CCOc1cc(C(O)C2C=CC3C(=O)N(C)C(=O)C3N2Nc2ccccc2)ccc1O (stereo not given) | 1.08 | 0.881 | 0.327 | 0.651 | 0.0506 | -0.153 | -0.203 | -0.0696 | 0.974 | -1.2 (inactive) | 0.297 | 0.559 (inactive) | -0.947 (inactive) | 0.626 (inactive) | -0.276 (inactive) | 0.702 | -0.0297 | 0.526 | 0.467 | -0.485 |
| CN1C(=O)C2C=CC(C(O)c3ccccn3)N(N(c3ccccc3)c3ccccc3)C2C1=O (stereo not given) | 0.375 | 0.669 | 0.0673 | 0.66 | 0.82 | 0.397 | 0.613 | 0.0714 | 0.747 | -0.009 (inactive) | 0.485 | 0.346 (inactive) | -1.26 (inactive) | 0.0569 (inactive) | -0.164 (inactive) | -0.0902 | 0.167 | 0.678 | 0.291 | 0.424 |
| CC(C)[Si](C#C[Si](C(C)C)(C(C)C)C(C)C)(O[C@H](C)c1cn([C@H](CO)Cc2ccccc2)nn1)C(C)C | 0.0517 | 0.209 | 0.21 | 0.259 | -0.093 | 0.288 | 0.476 | 0.412 | 0.141 | -1.03 (inactive) | -0.0305 | -0.43 (inactive) | -1.52 (inactive) | -0.463 (inactive) | -0.531 (inactive) | 0.291 | -0.234 | 0.238 | 0.144 | 0.341 |
| CC(C)(C)N1CC=CC23O[C@@H]4C=CCCOC(=O)C4[C@H]2C(=O)N(CCO)[C@@H]3C1=O (stereo not given in full) | -0.513 | -0.991 | -0.541 | 0.0853 | -0.607 | 0.23 | -0.845 | -0.551 | -0.0465 | 0.0324 (inactive) | -0.323 | 0.297 (inactive) | -0.249 (inactive) | -1.44 (inactive) | -0.443 (inactive) | -0.485 | -0.237 | -0.102 | -0.664 | 1.09 |
| COC(=O)[C@@]1(Cc2ccc(F)cc2)[C@H]2c3cc(C(=O)N4CCCC4)n(CCc4ccc(O)c(O)c4)c3C[C@H]2CN1C(=O)c1ccccc1 | -0.371 | -0.253 | 0.842 | -2.54 | -0.411 | -0.751 | -0.692 | -0.49 | -0.312 | -7.51 (inactive) | 1.2 | -1.78 (inactive) | -0.809 (inactive) | 3.05 (inactive) | -0.268 (inactive) | -0.185 | 1.24 | 0.0585 | 0.0389 | -0.987 |
| Cn1cccc1C(O)C1C=CC2C(=O)NC(=O)C2N1Nc1ccc(Cl)cc1Cl (stereo not given) | 1.43 | 1.24 | 1.42 | 1.02 | 1.28 | 0.0937 | -0.13 | -0.207 | 1.15 | -1.4 (inactive) | 0.0792 | -0.316 (inactive) | -0.668 (inactive) | 0.812 (inactive) | 2.09 (inactive) | 1.37 | 0.374 | 0.887 | 1.05 | -0.269 |
| C=C(COC)/C(=C/C[C@H](OC(=O)c1ccncc1)c1ccccc1OCCO)c1cnc2ccccc2c1 | 0.717 | 1.23 | 0.241 | 1.01 | 1.4 | 1.35 | 0.662 | 1.5 | 1.04 | -0.212 (inactive) | 0.488 | -0.854 (inactive) | -1.13 (inactive) | 3.24 (inactive) | 1.42 (inactive) | 0.294 | 0.156 | 1.57 | 1.42 | 2.22 |
